Assay results reported in PubChem BioAssay (NCATS).
Results filed as inconclusive are left out. Entries that show only a call come without a potency. Unmarked numbers belong to inactive results. Active and inactive are the calls of the source. Calls follow the shape of the dose curve; as a rule, active = well fitted curve in the direction sought with a large enough effect; inconclusive = small, poorly fitted or top-dose-only effect, or another doubt; inactive = no such curve, though single readings can be large; an effect the other way counts as inactive or inconclusive.

Legend:
[1] = target: Rap guanine nucleotide exchange factor 3 (Homo sapiens) (UniProt O95398); assay: Confirmatory qHTS for agonist of cAMP-regulated guanine nucleotide exchange factor 3 (EPAC1) (AID 1645881);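 also: EPAC1 catalysed release of BODIPY-GDP from Rap1B seen as fluorescence loss; nearly all actives have a fitted effect of over 75% in size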
Rap guanine nucleotide exchange factor 3 (Homo sapiens), sequence (O95398 whole entry, looked up): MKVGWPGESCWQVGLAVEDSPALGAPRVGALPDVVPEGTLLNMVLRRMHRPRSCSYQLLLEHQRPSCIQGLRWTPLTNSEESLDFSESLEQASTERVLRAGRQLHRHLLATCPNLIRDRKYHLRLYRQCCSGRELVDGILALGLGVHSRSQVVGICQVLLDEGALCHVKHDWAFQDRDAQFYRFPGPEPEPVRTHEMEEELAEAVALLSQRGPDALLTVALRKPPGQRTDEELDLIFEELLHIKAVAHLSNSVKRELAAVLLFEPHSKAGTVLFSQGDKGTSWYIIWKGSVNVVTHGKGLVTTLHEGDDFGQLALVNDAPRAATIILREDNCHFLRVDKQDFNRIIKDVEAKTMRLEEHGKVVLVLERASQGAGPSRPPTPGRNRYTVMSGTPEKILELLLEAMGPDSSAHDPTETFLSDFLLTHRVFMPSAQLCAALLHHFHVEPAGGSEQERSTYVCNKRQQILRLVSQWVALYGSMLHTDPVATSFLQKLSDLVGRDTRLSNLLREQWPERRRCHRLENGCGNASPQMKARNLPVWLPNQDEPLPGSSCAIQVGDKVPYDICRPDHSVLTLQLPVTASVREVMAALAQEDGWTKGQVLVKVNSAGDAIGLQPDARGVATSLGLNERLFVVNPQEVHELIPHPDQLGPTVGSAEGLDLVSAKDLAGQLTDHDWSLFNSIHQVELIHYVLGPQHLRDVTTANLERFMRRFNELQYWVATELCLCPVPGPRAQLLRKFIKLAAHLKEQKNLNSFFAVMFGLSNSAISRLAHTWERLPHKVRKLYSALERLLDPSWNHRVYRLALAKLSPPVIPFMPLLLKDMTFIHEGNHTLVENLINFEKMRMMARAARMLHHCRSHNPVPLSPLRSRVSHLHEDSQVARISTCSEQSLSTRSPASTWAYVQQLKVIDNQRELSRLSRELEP

[2] = target: Rap guanine nucleotide exchange factor 4 (Homo sapiens) (UniProt Q8WZA2); assay: Confirmatory qHTS for agonist of cAMP-regulated guanine nucleotide exchange factor 4 (EPAC2) (AID 1645884);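 also: nucleotide exchange releases bodipy-GDP from Rap1 and this lowers its fluorescence; nearly all actives have a fitted effect of over 65% in size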
Rap guanine nucleotide exchange factor 4 (Homo sapiens), sequence (Q8WZA2 whole entry, looked up): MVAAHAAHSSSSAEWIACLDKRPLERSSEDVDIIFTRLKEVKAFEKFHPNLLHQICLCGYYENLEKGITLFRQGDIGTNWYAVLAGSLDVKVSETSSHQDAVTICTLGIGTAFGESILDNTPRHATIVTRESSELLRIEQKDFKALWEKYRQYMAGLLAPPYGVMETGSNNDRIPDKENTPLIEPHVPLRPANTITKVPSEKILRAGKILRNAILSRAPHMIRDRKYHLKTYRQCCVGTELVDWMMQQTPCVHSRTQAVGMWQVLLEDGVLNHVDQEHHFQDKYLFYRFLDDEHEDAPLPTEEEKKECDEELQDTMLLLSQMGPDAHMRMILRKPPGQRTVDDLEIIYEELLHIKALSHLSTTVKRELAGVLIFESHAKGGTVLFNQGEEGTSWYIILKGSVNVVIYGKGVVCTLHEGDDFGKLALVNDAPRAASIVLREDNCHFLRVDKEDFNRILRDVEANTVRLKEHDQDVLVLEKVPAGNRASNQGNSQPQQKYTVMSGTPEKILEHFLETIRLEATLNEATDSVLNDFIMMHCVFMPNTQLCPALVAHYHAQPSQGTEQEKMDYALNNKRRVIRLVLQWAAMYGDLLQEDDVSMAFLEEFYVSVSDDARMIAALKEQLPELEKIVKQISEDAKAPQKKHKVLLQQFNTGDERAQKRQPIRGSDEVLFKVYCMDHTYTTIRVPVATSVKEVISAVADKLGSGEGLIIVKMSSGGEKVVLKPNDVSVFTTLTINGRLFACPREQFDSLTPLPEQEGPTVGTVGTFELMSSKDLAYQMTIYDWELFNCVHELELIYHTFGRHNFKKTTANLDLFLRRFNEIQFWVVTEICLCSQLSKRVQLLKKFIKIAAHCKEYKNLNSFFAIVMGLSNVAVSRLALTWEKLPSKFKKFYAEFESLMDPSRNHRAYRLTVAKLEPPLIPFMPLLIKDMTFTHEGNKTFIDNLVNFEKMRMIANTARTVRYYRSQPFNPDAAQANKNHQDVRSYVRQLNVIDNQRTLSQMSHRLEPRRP

[3] = target: Rap guanine nucleotide exchange factor 4 (Homo sapiens) (UniProt Q8WZA2); assay: Confirmatory qHTS for antagonist of cAMP-regulated guanine nucleotide exchange factor 4 (EPAC2) (AID 1645885); also: nearly all actives have a fitted effect of over 25% in size; also: potency is read from the fitted curve at half-maximal effect
[4] = target: Rap guanine nucleotide exchange factor 3 (Homo sapiens) (UniProt O95398); assay: Counterscreen qHTS for antagonist of cAMP-regulated guanine nucleotide exchange factor 3 (EPAC1) (AID 1645888);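 also: fluorescence loss as bound BODIPY-GDP is released from Rap1B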
Outline: (§1)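 Measured: fluorescence of BODIPY-GDP bound to Rap1B, which falls as exchange proceeds. Conditions include 50 uM competing GDP, 5 and 30 min reads, and a later cAMP challenge for antagonist detection.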

[5] = target: Rap guanine nucleotide exchange factor 3 (Homo sapiens) (UniProt O95398); assay: Counterscreen qHTS for agonist of cAMP-regulated guanine nucleotide exchange factor 3 (EPAC1) (AID 1645889); also: nearly all actives have a fitted effect of over 40% in size; also: potency is read from the fitted curve at half-maximal effect
Outline: as §1

Structure (SMILES)	Potency [1]	activation [2]	Potency [3]	activity change, negative = inhibition [4]	activation [5]	Potency [2]	Potency [4]	Potency [5]	outcome [3]
COC(=O)c1ccc(-c2ccc(/C=N/N3C(=O)C4C5C=CC(C6CC56)C4C3=O)o2)cc1 (stereo not given)	inactive	1.41% [at 17.1 µM, percent relative to cAMP agonist control]	inactive	-3.98% [at 30.8 µM]	7.8% [at 30.8 µM]				
Cc1c([N+](=O)[O-])cnc(Sc2ccccc2)c1[N+](=O)[O-]	inactive		inactive			inactive	inactive	inactive	
O=c1c2ccccc2c(C=Nc2ccc(O)cc2)c(O)n1Cc1ccccc1	inactive	1.98% [at 17.1 µM, percent relative to cAMP agonist control]	inactive	-7.68% [at 30.8 µM]	1.81% [at 30.8 µM]				
CCOC(=O)c1c(C)oc2nc(C)nc(N(CC(C)C)CC(C)C)c12	inactive		inactive			inactive	inactive	inactive	
C[C@@H]1CC=C[C@@H]2[C@H]1C(=O)N(Cc1ccccc1)[C@H]2c1ccccc1Br	inactive		inactive			inactive	inactive	inactive	
C#Cc1ccc([C@@H]2C=C(C(=O)NCc3ccccc3)O[C@H](OCc3ccc(CO)cc3)C2)cc1	inactive		inactive			inactive	inactive	inactive	
O=C(Cc1ccc(Cl)cc1)Nc1cccc(C(=O)Nc2ccccc2C(=O)O)c1	inactive	8.25% [at 17.1 µM, percent relative to cAMP agonist control]	inactive	-15.6% [at 30.8 µM]	2.92% [at 30.8 µM]				
CCOC(=O)Cc1nn(Cc2ccc(Cl)cc2)c(=O)c2ccccc12	inactive		inactive			inactive	inactive	inactive	
O=C(Nc1cccnc1)c1c(O)c2cccc3c2n(c1=O)CC3	inactive	9.2% [at 17.1 µM, percent relative to cAMP agonist control]	inactive	-2.81% [at 30.8 µM]	22.3% [at 30.8 µM]				
CCCN(CCC)C(=O)Cn1c(=O)c2sccc2n2c(=S)sc(-c3ccccc3)c12	inactive	2.59% [at 17.1 µM, percent relative to cAMP agonist control]	inactive	-19.9% [at 30.8 µM]	-0.211% [at 30.8 µM]				
COc1cc(/C=C2/C(=O)NN(c3cccc(Cl)c3)C2=O)cc(OC)c1O	inactive	11.7% [at 17.1 µM, percent relative to cAMP agonist control]	inactive	-0.0912% [at 30.8 µM]	4.51% [at 30.8 µM]				
Cc1ccc(Cl)cc1NS(=O)(=O)c1ccccc1	inactive	2.77% [at 17.1 µM, percent relative to cAMP agonist control]	inactive	0.85% [at 30.8 µM]	7.24% [at 30.8 µM]				
CC(C)(C)C(=O)N1CCC2CC1c1cc(-c3ccc4c(c3)OCO4)ccc12 (stereo not given)	inactive	4.8% [at 17.1 µM, percent relative to cAMP agonist control]	inactive	-12.7% [at 30.8 µM]	13.1% [at 30.8 µM]				
NNc1cccc(C=Cc2ccccc2)cc1=O	inactive	0.393% [at 17.1 µM, percent relative to cAMP agonist control]	inactive	-9.39% [at 30.8 µM]	27.5% [at 30.8 µM]				
CCCOC(=O)c1c(NC(=O)C2C3C=CC(C3)C2C(=O)O)sc2c1CCC(C)C2 (stereo not given)	inactive	8.63% [at 17.1 µM, percent relative to cAMP agonist control]	inactive	1.23% [at 30.8 µM]	40.1% [at 30.8 µM]				
COC(=O)c1c(SC)nc2ccccc2c1OCc1ccc(C)cc1	inactive		inactive			inactive	inactive	17.8 µM (active)	
O=C(O)C(Cc1c[nH]c2ccccc12)NS(=O)(=O)c1ccc(Cl)c(C(F)(F)F)c1 (stereo not given)	inactive	-2.68% [at 17.1 µM, percent relative to cAMP agonist control]	inactive	-4.37% [at 30.8 µM]	21.8% [at 30.8 µM]				
O=C(NCc1cccc(Cl)c1)c1ccc(S(=O)(=O)Nc2cccc(C(F)(F)F)c2)cc1	inactive		inactive			inactive	inactive	inactive	
CCOCc1nnc(NC(=O)C2c3ccccc3Oc3ccccc32)s1	inactive		67.5 µM (active)			inactive	inactive	inactive	
CC1CCc2[nH]c3ccc(C(=O)N4CCCC(C(F)(F)F)C4)cc3c2C1 (stereo not given)	inactive		inactive			inactive	inactive	inactive	
Cc1nn(CCc2nn[nH]n2)c2nc(-c3ccc(Br)cc3)cc(C(F)(F)F)c12	inactive		inactive			inactive	inactive	inactive	

Structure (SMILES)	Potency [1]	activation [2]	Potency [3]	activity change, negative = inhibition [4]	activation [5]	Potency [2]	Potency [4]	Potency [5]	outcome [3]
COc1ccccc1-n1c(C)c(C(=O)O)c2cc(OC)c3ccccc3c21	inactive		47.8 µM (active)			inactive	inactive	inactive	
C=CCN(CC=C)Cc1cc(=O)oc2cc(C)c(Cl)cc12	inactive	4.33% [at 17.1 µM, percent relative to cAMP agonist control]	inactive	-4.4% [at 30.8 µM]	3.33% [at 30.8 µM]				
CC(C)CC1C(=O)N(Cc2cn(Cc3ccco3)nn2)CCS(=O)(=O)N1Cc1ccc(-c2ccccc2)cc1 (stereo not given)	inactive		19 µM (active)			inactive	inactive	inactive	
Cc1ccc(NC2c3ncccc3C(=O)N2Cc2cccs2)cc1 (stereo not given)	inactive	-5.52% [at 17.1 µM, percent relative to cAMP agonist control]	inactive	8.01% [at 30.8 µM]	1.62% [at 30.8 µM]				
COc1cccc(C2CC(c3cccs3)=NN2C(=O)c2ccco2)c1O (stereo not given)	inactive	3.1% [at 17.1 µM, percent relative to cAMP agonist control]	inactive	-12.7% [at 30.8 µM]	8.43% [at 30.8 µM]				
O=C(Nc1nc(-c2cc(F)ccc2F)cs1)C1=COCCO1	inactive		inactive			inactive	inactive	inactive	
CCOc1cc(/C=C(/C#N)c2ccc(Cl)cc2)cc(Cl)c1OCC(=O)O	inactive	3.22% [at 17.1 µM, percent relative to cAMP agonist control]	inactive	-8.72% [at 30.8 µM]	10.8% [at 30.8 µM]				
Cc1ccc(CN(C(=O)COc2cccc([N+](=O)[O-])c2)c2ccccn2)cc1	inactive					inactive	inactive	inactive	inactive [at 12.7 µM]
Cc1cccc(C)c1-n1cccc1/C=C1\SC(=S)N(c2cccc(C(=O)O)c2)C1=O	inactive		inactive			inactive	inactive	inactive	
COc1ccccc1C1CC(=O)Oc2cc(C)c(Cl)cc21 (stereo not given)	inactive		9.53 µM (active)			inactive	inactive	inactive	
CC1(C)[C@@H](O)CC[C@]2(C)C3C(O)C=C4[C@H]5C[C@@](C)(CO)CC[C@]5(C)CC[C@]4(C)[C@]3(C)CC[C@@H]12 (stereo not given in full)	inactive	-6.54% [at 17.1 µM, percent relative to cAMP agonist control]	inactive	-3.14% [at 30.8 µM]	-1.49% [at 30.8 µM]				
O=C(O)CCn1cc(/C=C\C(=O)c2ccc(Cl)cc2)c(-c2cccc(Br)c2)n1	inactive	4.02% [at 17.1 µM, percent relative to cAMP agonist control]	inactive	0.257% [at 30.8 µM]	15.3% [at 30.8 µM]				
CC(NC(=O)COc1ccccc1-c1ccccc1)c1ccccc1 (stereo not given)	inactive		inactive			inactive	inactive	inactive	
COc1ccc(/C=C2\Sc3ccc(C(=O)N4CCN(Cc5ccccc5)CC4)cc3N(C)C2=O)cc1OC	inactive		inactive			inactive	inactive	inactive	
CC(Oc1ccc(Cl)cc1)C(=O)Nc1sccc1C(N)=O (stereo not given)	inactive	0.0366% [at 17.1 µM, percent relative to cAMP agonist control]	inactive	-14.6% [at 30.8 µM]	24.1% [at 30.8 µM]				
CCC(=O)N(CCC(c1ccccc1)c1ccc2c(c1)OCO2)Cc1ccc(OC(C)C)cc1 (stereo not given)	inactive		inactive			inactive	inactive	inactive	
Cc1cc(NS(=O)(=O)c2ccc(Nc3nc(-c4ccc(O)cc4)cs3)cc2)no1	inactive		26.9 µM (active)			inactive	inactive	inactive	
CCOc1cc(/C=N/NC(=O)CSc2nncn2C)ccc1OC(=O)c1ccc(Cl)cc1	inactive	6.27% [at 17.1 µM, percent relative to cAMP agonist control]	inactive	0.431% [at 30.8 µM]	9.31% [at 30.8 µM]				
O=C(O)C(Cc1ccccc1)N1C(=O)/C(=C/c2cccs2)SC1=S (stereo not given)	inactive		75.7 µM (active)			inactive	inactive	inactive	
CCc1ccc2c(c1)NC(=O)C2(C)Cc1ccccc1OC (stereo not given)	inactive		inactive			inactive	inactive	inactive	
COc1ccc([C@@H]2[C@@H]3C(=O)N(C(C)(C)C)C(=O)[C@@H]3[C@]3(Cc4ccccc4)C(=O)N(c4cccc(Br)c4)C(=O)N23)cc1	inactive	2.72% [at 17.1 µM, percent relative to cAMP agonist control]	inactive	-15.9% [at 30.8 µM]	10.3% [at 30.8 µM]				
